About 8,600 (12%) of roughly 69,000 compounds showed an effect of 50% or more. Many of the other results were omitted from the sample, so strong results are more common in it than they were.

In this assay the test system is Plasmodium berghei. Kind of assay: Screen against P. berghei liver stage (PbLuc), transformed with Luciferase, at 10uM. The class given is functional, HepG2. The following applies: tested at 10 uM.
Regarding `CN(C)C(=O)N1CCC2(CC1)CNc1ccc(F)cc12`, the INHIBITION is 49.1%. For `O=C(c1n[nH]cc1Br)N1CCOCC1` the value was 33.3%. For `COc1nn(C)cc1C(=O)N1CCC(c2nnc(-c3ccsc3)o2)CC1`, the INHIBITION is on record as 43.3%. For `Cc1ccc(CN2CCn3c(C(=O)N(C)C)cnc3C2)cc1` the value was 41.6%; for `CN(C)c1cncc(C2CCN(CC(N)=O)CC2)n1`, 31.6%. For `O=c1[nH]c2nc(NCC3CCCO3)ncc2c(=O)n1-c1cccc(F)c1` (stereo unspecified) the value was -26.2%; for `Cc1ccc(CN2CC(O)CN(C(=O)C3CC3)CC2=O)cc1` (stereo unspecified), 7.85%. The figure for `CN(C)S(=O)(=O)N1CCCC(c2cccc(Cc3ccccc3F)n2)C1` (stereo unspecified) is 15.9%; for `CCCn1nnnc1COC(=O)C1COc2ccccc2O1` (stereo unspecified) it is 49%. As for `CN(C)Cc1ccccc1CN(C)c1ncnc2[nH]ccc12`, the INHIBITION came to 52.2%.

Turning to `Cc1[nH]/c(=N\C(=O)c2csc(NC3CCCC3)n2)sc1C`, the INHIBITION is recorded as 83.8%. Take `CC(C)NC(=O)CC1(Cn2cnnn2)CCCCC1`: the INHIBITION is 35.8%.

On to `Cc1ccc2c(c1)C1(CC2)CCN(CC(=O)O)CC1`, for which the INHIBITION worked out at 19.5%. For `O=C1NC2(CCN(C/C=C/c3ccccc3)CC2)CC1c1ccccc1` (stereo unspecified) the value was 63.8%. For `C[C@@H]1CN(C2CCN(Cc3cnc(-c4cccs4)nc3)CC2)C[C@H](C)O1` the value was 63.7%; for `Cc1cc(N(C)C)cc(C2CCN(S(=O)(=O)c3cccs3)C2)n1` (stereo unspecified), 46.55%. On to `CN1C(=O)CCC12CCN(Cc1ccco1)CC2`, for which the INHIBITION came out at 16.1%.

Take `CCN1CCn2c(C)cnc2C12CCN(C(=O)CC(C)C)CC2`: the INHIBITION amounted to -0.182%. Take `Cc1cccn2c(NC(C)(C)C)c(C3CCN(C(=O)C4CC4)CC3)nc12`: the INHIBITION is -4.49%. The figure for `CCC(=O)Nc1nnc(CCOc2ccc(OC)cc2)s1` is 40%; for `CCNC(=O)[C@@H]1C[C@@H](NC(=O)c2cccn2C)CN1CCCSC` it is -7.7%. For `CC(O)CN1CCN(Cc2coc(-c3ccccc3Cl)n2)CC1` (stereo unspecified) the value was -66.7%; for `Cc1cccc(C(=O)N2CCCCC2c2nc3cc(F)ccc3[nH]2)n1` (stereo unspecified), 39.1%. For `c1ccc2c(c1)cnn2CCCNC1CCOC2(CCOCC2)C1` (stereo unspecified) the value was -9.39%.

`Cc1ccc(C(CNCc2cccc3c2OCO3)N2CCOCC2)o1` (stereo unspecified): the INHIBITION turned out to be 29.4%. For the compound `CNC(=O)c1cn[nH]c1C1CCN(Cc2sccc2C)C1` (stereo unspecified), the INHIBITION was -14.1%. For the compound `NCC(=O)N1CCC(c2ccnc(Nc3cc(C(F)(F)F)ccn3)n2)C1` (stereo unspecified), the INHIBITION came to 19.3%. For `N#Cc1ccc(OCCn2cccn2)cc1` the value was 15.7%; for `Cc1cc(NCC2(O)CCOCC2)c2ccccc2n1`, 26%; for `CC(=O)NCC(=O)N1CCC2(COCc3c(C)nc(N(C)C)nc32)C1` (stereo unspecified), -13.2%.

On to `Cn1cccc1C(=O)N1C[C@H]2CN(Cc3cccc(F)c3)C[C@H]2C1`, for which the INHIBITION was determined as 6.27%. Consider `Cc1cccc(CN2CCOC(C)(C(=O)N3CCOCC3)C2)n1` (stereo unspecified), for which the INHIBITION is given as 59%. The figure for `CN1CCC2(CC1)CN(CC1CC1)CC21CCNC1=O` (stereo unspecified) is 22.3%; for `Cc1ccnn1CCC(=O)N(Cc1ccsc1)CC(C)C` it is 41.5%; for `CC(C)Oc1ccc(CC2=N[C@](C)(CO)CO2)cc1` it is 16%.

Regarding `Cc1cc(C[C@@H]2COC[C@H]2NCc2ccc(C(C)C)cc2)on1`, the INHIBITION was 28%. The figure for `COc1ccc(N2CCC(N3C[C@H](NC(C)=O)[C@@H](C(C)C)C3)CC2)cc1` is 33%; for `CCOCCN1CCN([C@@H]2c3ccccc3C3(CCNCC3)[C@H]2O)CC1` it is 29.4%. Take `Cc1nnsc1CN1C[C@@H]2CC[C@H]1CN(Cc1ccccn1)C2`: the INHIBITION is -15.3%. For `COc1ccc(S(=O)(=O)NCc2cccnc2N(C)C)cc1F` the value was 58.2%; for `Cn1cc(CN2CCCCC2c2ccc(-c3cccc(Cl)c3)nc2)cn1` (stereo unspecified), 57.3%; for `CC(CS(C)(=O)=O)N(C(=O)CCc1ccc(Cl)s1)C1CC1` (stereo unspecified), 31.5%.

In the case of `CCC(Nc1cccc(Oc2ccccn2)c1)C(N)=O` (stereo unspecified), the INHIBITION amounted to 62%.

`CC(=O)N1CCc2c(nc(N(C)C)nc2NCc2cccs2)C1`: the INHIBITION was determined as 61.9%. For `CC(Cn1cccn1)NC(=O)NCc1ccc(S(C)(=O)=O)cc1` (stereo unspecified) the value was 19.5%; for `CCn1c(CC2CCN(S(=O)(=O)c3cccs3)CC2)nn(C)c1=O`, 41.5%; for `O=C(c1cccc(Cl)c1)N1CC[C@H]2[C@H]1CCN2CC1CC1`, 64.9%.

In the case of `CCc1nc(CN2CCCN(C(=O)c3cccn3C)CC2)cs1`, the INHIBITION is -69.6%.

Regarding `N#Cc1ccc(C(=O)NCC2(N3CCOCC3)CCCC2)nc1`, the INHIBITION was 10.8%.

Take `CC1(C)[C@H](Cc2cc(CO)on2)C[C@@H]1N(CC1CC1)CC1CC1`: the INHIBITION is listed as 27.2%.

For `Cc1ncc(C(=O)N2CCOC(C(=O)N3CCCCCC3)C2)c(C)n1` (stereo unspecified), the INHIBITION is recorded as 35.1%. Consider `O=C1NCCCCC1Sc1ccc(F)c(F)c1` (stereo unspecified), for which the INHIBITION is reported as 25.2%. The figure for `OCC(O)CSCc1cc(Cl)ccc1Cl` (stereo unspecified) is 5.41%; for `COc1ccccc1-n1nc(C(C)C)nc1Cc1nnc(N)s1` it is 17.6%; for `O=S(=O)(c1cccnc1)N1CCN(CC(O)c2cccs2)CC1` (stereo unspecified) it is -7.28%. Take `Cc1nn(C)c(N2CCOCC2)c1CNCc1cscn1`: the INHIBITION is listed as 27.0165%.

Regarding `O=C(c1ccco1)N1CCC2(CCC(=O)N2Cc2cccc(F)c2)CC1`, the INHIBITION was -4.27%.

For the compound `CCC(Nc1nccc(C2CCCC2)n1)c1ccccn1` (stereo unspecified), the INHIBITION was 22.5%. For `CCCS(=O)(=O)NCc1cccnc1OCc1ccccc1`, the INHIBITION worked out at 50.4%. For `CCc1nnc(CN(CC)C(=O)C2CC(=O)N(C3CCCC3)C2)o1` (stereo unspecified) the value was 43.2%.

On to `CCC(=O)c1ccc(OCC(=O)NC(C)c2nnn[nH]2)cc1` (stereo unspecified), for which the INHIBITION is listed as -47.9%. In the case of `O=C(NCc1ccccc1CN1CCC(O)CC1)Nc1ccccn1`, the INHIBITION is reported as 52%. For `CSc1nnc(CNC(=O)Nc2ccccc2F)n1C` the value was 31.7%; for `Cc1ccc(N2C[C@H]3CCC[C@@H](CN(C)C)[C@H]3C2)nn1`, -10.5%.

As for `Cc1cc(C)n(CCCn2cncc2-c2ccc3c(c2)CC(C)N3C)n1` (stereo unspecified), the INHIBITION was 42.6%. For the compound `CN(C)C(=O)N1CCn2c(Cn3cccn3)cnc2C1`, the INHIBITION came to 62.5%. For `Cc1cc(C2CCCN(CC(=O)N3CCCc4ccccc43)C2)n[nH]1` (stereo unspecified) the value was 19.9%. For `O=C1N(Cc2cccc(F)c2F)CCCC1(O)CNC1CCCC1` (stereo unspecified), the INHIBITION is recorded as 11.5%.

Regarding `COCC(=O)N1CCC2(CCC2NS(=O)(=O)c2ccccc2)CC1` (stereo unspecified), the INHIBITION was found to be 64.5%.

As for `CCCc1nc(CNC(=O)Cc2csc(C)n2)cs1`, the INHIBITION came out at 9.35%.

`CNCC1CCC(c2cc(CN(C)C(=O)c3cnccn3)n(C)n2)CC1` (stereo unspecified): the INHIBITION turned out to be 25.8%. For `Cc1noc(C)c1CN1CCOC2(CCCN(c3ncccn3)C2)C1` (stereo unspecified) the value was -21.1%; for `Cc1cc(C)cc(C(=O)Nc2cn[nH]c2)c1`, 7.77%; for `CC(C)(C)C(=O)N1C[C@H](c2ccsc2)[C@H]2CN(Cc3cccs3)CC[C@H]21`, 54.6%. The figure for `CC(C)C(=O)N1CC2(CCN(CC(C)(C)C)CC2)C1` is 1.34%; for `CCc1nnc(C2Cc3ccccc3CN2Cc2nc(C)no2)o1` (stereo unspecified) it is 9.64%; for `NCCO[C@H]1C[C@@H](O)C12CCN(Cc1c(F)cccc1F)CC2` it is 52.2%. The figure for `O=C(CN1CCCC1Cn1cccn1)NCCOc1cccc(F)c1` (stereo unspecified) is 48.4%; for `O=C(NCc1ccccn1)C1=NN(c2ccccc2)C(=O)CN1` it is -170%; for `COc1ccc(C2(NC(=O)C3CC(=O)N(C)C3)CCCC2)cc1` (stereo unspecified) it is 26%. Turning to `CN1CCN(CC2(O)CCCN(S(=O)(=O)c3cn[nH]c3)CC2)CC1` (stereo unspecified), the INHIBITION amounted to 29.6%. For `COc1cccc(CN2CCC3(CCN(c4ncc(C)cn4)C3)C2=O)c1` (stereo unspecified) the value was 37.9%.

As for `O=C(NCC1CC1)N1CCN(Cc2ccc3c(c2)OCCO3)CC1`, the INHIBITION amounted to 13.9%. For `O=C(O)c1cc(-c2cccs2)nc2c(Br)cnn12` the value was 15.9%; for `O=S(=O)(c1ccccc1)N1CCC2(CCCN2Cc2cccnc2)C1` (stereo unspecified), 55.5%; for `CC(C)CC(C#N)NC(=O)CCNC(=O)C(C)(C)C` (stereo unspecified), 55.5%. The figure for `Cc1csc(CNCc2c(C)nn(C)c2N2CCOCC2)n1` is -19.7%; for `CN(CCNC(=O)N1CCCC1)C(=O)OC(C)(C)C` it is -30.5%. For `CCCC(=O)N1CC[C@@H]2[C@H](CC1)N(Cc1cccnc1)CCS2(=O)=O` the value was -1.53%. As for `CN(C)C(=O)[C@H]1C[C@H]2CN(c3ncccn3)C[C@@H]1O2`, the INHIBITION is listed as -5.63%. Take `Cc1cc(N2CCC(N(C)C(=O)c3ccccc3F)CC2)nc(C)n1`: the INHIBITION is 56.1%. The figure for `CN1C(=O)CCC12CCCN(Cc1nccs1)C2` (stereo unspecified) is 59%; for `COc1nccnc1N1C[C@H]2CC[C@@H](C1)N(CC=C(C)C)C2=O` it is 6.83%; for `CC(c1ncc(-c2ccccc2)o1)N1CCN(C(=O)N(C)C)CC1` (stereo unspecified) it is 48.2%. Regarding `COC1COC2(CCN(Cc3ccc4ccccc4n3)CC2)C1` (stereo unspecified), the INHIBITION is recorded as 57.4%.

`CC(C)c1nn(C)c(Cl)c1CNCC(O)c1cccc(F)c1` (stereo unspecified): the INHIBITION is listed as 42%. For `CC(C)C1CC(=O)Nc2c1cnn2Cc1ccco1` (stereo unspecified) the value was 7.85%. Turning to `Cc1ccc(CNCC(C)Oc2ccccn2)cc1` (stereo unspecified), the INHIBITION was found to be -6.11%. The figure for `O=C(c1ccc(O)cc1)N1C[C@@H]2CCN(c3cccnc3)C[C@@H]2C1` is 46.2%; for `Cc1ccccc1OCCN(C)Cc1noc(CC(C)C)n1` it is 33.7%; for `CCc1nnc2n1CCN(Cc1csc(Cc3ccccc3)n1)C2` it is 19.2%.

These data come from ChEMBL document CHEMBL4513216, “Probing the Open Global Health Chemical Diversity Library for Multistage-Active Starting Points for Next-Generation Antimalarials” (ACS Infect Dis, 2020).
